# Assay: Her2 expression decrease, cell viability multiplex – SKBR3 breast tumor cells, AlphaScreen, ATP viability, primary screen (AID 461);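 note: percent of carrier control wells set as 100% viability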
# Details: SKBR3 Her2 protein level, 18-24 h, measured here: SKBR3 viability, ATP luminescence, at 10 µM
row,Structure (SMILES),viability [%]
1,Cc1ccc(-c2nc(N)n(C(=O)c3cccnc3)n2)cc1,86.5
2,COc1ccccc1N1CCN(C(=O)c2ccc3nc(-c4ccco4)c(-c4ccco4)nc3c2)CC1,103
3,Cc1ccc(OCC(=O)N2CCN(C(=O)CCC3CCCC3)CC2)cc1,104
4,O=c1c2[nH]c3cccc(Cl)c3c2ncn1CCN1CCCCC1,103
5,O=C(CS(=O)(=O)c1cn(Cc2ccc(Cl)cc2)c2ccccc12)N1CCOCC1,84
6,CCCC(=O)Nc1ccc(NC(=O)c2ccccc2OC)cn1,94.5
7,CC(C)CCNC(=O)C(c1ccco1)N(CC1CCCO1)C(=O)Cn1nnc2ccccc21 (stereo not given),100
8,Cn1cnnc1Sc1nc2c(c(=O)n(C)c(=O)n2C)n1C,87
9,CC(CCc1ccccc1)NC(=O)c1ccc(Br)o1 (stereo not given),110
10,O=C1CC(c2ccsc2)c2cc3c(cc2N1)OCCO3 (stereo not given),103
11,Nc1nonc1-n1nnc(C(=O)c2ccccc2)c1-c1ccccc1,96.5
12,C#CC1(O)CC(C)N(C)C(C)C1 (stereo not given),105
13,Cc1ccc(S(=O)(=O)CCC(=O)Nc2ccc3c(c2)OCO3)cc1,96.5
14,Cc1ccc(C)c2[nH]c(=O)c(CCNC(=O)c3ccc(Br)o3)cc12,87
15,O=c1c2ccccc2nc(SCc2cn3ccsc3n2)n1-c1ccc(F)cc1,73
16,Cn1c(SCC(=O)c2ccc(-c3ccccc3)cc2)nnc1-c1ccco1,120
17,O=C(NCCSCc1ccco1)Nc1cccc(Cl)c1,83.5
18,Cn1nnc2c(sc3nc(N4CCOCC4)c4c(c32)CCCC4)c1=O,100
19,CCOc1cc(NC(=O)c2ccco2)c(OCC)cc1NC(=O)COc1ccccc1C,67
20,CCOc1ccc(OCC)c2sc(C)nc12,107

row,Structure (SMILES),viability [%]
1,COC(=O)c1[nH]c2ccccc2c1NS(=O)(=O)c1ccc(OC)cc1OC,88.5
2,CC(NC(=O)c1ccco1)c1ccc2c(c1)OCCO2 (stereo not given),116
3,CCC(C)NC(=O)CSC1=Nc2ccccc2C2=NC(CC(=O)NCc3ccccc3)C(=O)N12 (stereo not given),96.5
4,Cc1nnc(N(C)C(=O)c2cccnc2)s1,110
5,COc1ccc(N2C(=O)C3CCCN3C2c2ccc(F)cc2)cc1Cl (stereo not given),102
6,CCCn1c(SCC(=O)Nc2nnc(-c3ccccc3)s2)nnc1-c1ccccn1,98.5
7,CN(C1CCCCC1)S(=O)(=O)c1ccc(S(=O)(=O)N2CCCC2)cc1,84.5
8,O=C(CN1CCN(C2CCCCC2)CC1)Nc1ccccc1-c1ccccc1,90.5
9,COc1cccc(-n2nnc3c(=O)n(Cc4cccc(F)c4)cnc32)c1,96.5
10,Cc1ccc(-n2c(SCC3CCCCO3)nnc2-c2ccco2)cc1 (stereo not given),89
11,Cc1ccc(-n2nnnc2SCC(=O)N2CCc3ccccc3C2)cc1,113
12,CCOC(=O)c1cccc(NC(=O)C2CCN(S(=O)(=O)c3cccs3)CC2)c1,75.5
13,CCn1c(CSc2ncccn2)nnc1SCC(=O)N1c2ccccc2CC1C (stereo not given),96
14,Cc1cc(C(=O)Nc2sc3c(c2C#N)CCCCC3)cs1,91.5
15,CCN(CC)c1ccc2c(C)c(-c3ccc(N)cc3)c(=O)oc2c1,96.5
16,N#CC(C(=O)Nc1ccc(Cl)c(Cl)c1)=C1Nc2ccccc2N1,90.5
17,CCn1nnnc1SCC(=O)N1CCOCC1,116
18,CCN(CC(=O)NCc1cccs1)C(=O)c1cc(S(=O)(=O)N2CCOCC2)ccc1C,89.5
19,O=C(Nc1ccc2c(c1)OCO2)c1ccc(Br)c(S(=O)(=O)N2CCCC2)c1,98.5
20,COc1ccc(CNS(=O)(=O)c2ccc3oc(C(=O)O)c(C)c3c2)cc1,103
